Potency data for 20 compounds are collected here from PubChem BioAssay (NCATS).

Structures are written as SMILES. Records with an inconclusive call do not appear. The source made the active and inactive calls. The call rests on the fitted dose curve; in most records, active means well fitted curve in the direction sought with a large enough effect; inconclusive means small, poorly fitted or top-dose-only effect, or another doubt; inactive means no such curve, though single readings can be large; an effect the other way counts as inactive or inconclusive.

Test [1] in a line: qHTS of pediatric cancer cell lines to identify multiple opportunities for drug repurposing: Primary screen for TC32 cells (AID 1347089). Further: nearly all actives have a fitted effect of over 60% in size. The gist of the method:
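In the primary qHTS, MIPE compounds were tested at 11 concentrations (0.78 nM to 46 µM) and NPC compounds at 8 (0.59 nM to 46 µM) on TC32 cells for 48 h. CellTiter-Glo luminescence gave viability.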
Background: Quantitative high-throughput screening tests each substance at several concentrations.

Test [2] in a line: qHTS of pediatric cancer cell lines to identify multiple opportunities for drug repurposing: Primary screen for DAOY cells (AID 1347090). Further: nearly all actives have a fitted effect of over 55% in size. The gist of the method:
(§1)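 Cell viability, CellTiter-Glo luminescence; 500-1,000 cells/well, 8- or 11-point titration, 48 h compound exposure at 37 degrees C, 5% CO2. Controls: DMSO neutral, bortezomib 2.3 µM final as positive.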

Test [3] is described as follows: qHTS of pediatric cancer cell lines to identify multiple opportunities for drug repurposing: Primary screen for SJ-GBM2 cells (AID 1347091). The gist of the method:
as §1

Test [4] is described as follows: qHTS of pediatric cancer cell lines to identify multiple opportunities for drug repurposing: Primary screen for A673 cells (AID 1347092). Further: nearly all actives have a fitted effect of over 45% in size. The gist of the method:
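48 h compound exposure, A673, 500-1,000 cells/well, 37 degrees C/5% CO2. MIPE: 11-point, 0.78 nM-46 µM; NPC: 8-point, 0.59 nM-46 µM (final). Readout CellTiter-Glo luminescence after 15 min RT.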

Test [5] can be described thus: qHTS of pediatric cancer cell lines to identify multiple opportunities for drug repurposing: Primary screen for BT-37 cells (AID 1347094). The method, boiled down: (§2)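 Cells plated at 500-1,000/well in growth medium, compounds added after 5 h. MIPE tested at 11 points (from 0.78 nM), NPC at 8 points (from 0.59 nM). CellTiter-Glo luminescence after 48 h; concentration-response curves from primary screen.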

Test [6] is described as follows: qHTS of pediatric cancer cell lines to identify multiple opportunities for drug repurposing: Primary screen for NB-EBc1 cells (AID 1347095). The method, boiled down: as §2
A short description of test [7]: qHTS of pediatric cancer cell lines to identify multiple opportunities for drug repurposing: Primary screen for U-2 OS cells (AID 1347096). Further: nearly all actives have a fitted effect of over 50% in size. The gist of the method:
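Cells (500-1,000/well) rested 5 h, then received compounds for 48 h; metabolically active cells were measured by CellTiter-Glo luminescence. Final concentrations spanned up to 46 µM (MIPE, 11-point) or 0.59 nM-46 µM (NPC, 8-point) in primary screens, 11-point in follow-ups.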

Test [8] can be described thus: qHTS of pediatric cancer cell lines to identify multiple opportunities for drug repurposing: Primary screen for Saos-2 cells (AID 1347097). Further: nearly all actives have a fitted effect of over 40% in size. The method, boiled down: as §2
The nature of test [9]: qHTS of pediatric cancer cell lines to identify multiple opportunities for drug repurposing: Primary screen for SK-N-MC cells (AID 1347093). The method, boiled down:
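Metabolically active cells were quantified by ATP-dependent luminescence (CellTiter-Glo, 15 min at room temperature) following 48 h treatment. Cells had been plated at 500-1,000 per well and settled for 5 h beforehand.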
Potency means the concentration at half of the fitted maximal effect.

As to `Nc1ncnc2ccccc12`, the Potency entry in [1], in test [3], in test [5], in test [6], in test [7] and in test [8] was “inactive” throughout. Also, the values for the Potency in test [2] and in [4] were 18700 nM (active) and 23500 nM (active), respectively.
Regarding `N#CC1(c2ccc(NC(=O)c3cccnc3NCc3ccncc3)cc2)CCCC1`, the Potency entry in test [1], in test [2], in [3], in test [4], in test [9] and in test [6] was “inactive” each time. Also, the Potency entry in test [7] is “inactive”.
For the compound `CN(C)CCC=C1c2ccccc2COc2ccc(CC(=O)O)cc21`, the Potency entry in test [1], in test [2], in test [3], in test [5], in [6] and in [7] was “inactive” throughout. Further, the Potency entry in [8] is “inactive”.
Regarding `CC(C)(C)COc1ccc(-n2cc(C(=O)O)cn2)cc1C#N`, the Potency entry in test [1], in test [2], in [3], in test [5], in test [7] and in test [8] was “inactive” in each case.
As for `CC(C)n1nc(-c2ccc3oc(N)nc3c2)c2c(N)ncnc21`, the Potency in test [1] was 11.7 nM (active); in [2], 14.8 nM (active); in test [3], 1.9 nM (active); in test [9], 1 nM (active); in test [5], 4.3 nM (active); in [6], 13.2 nM (active). Also, the Potency in test [7] was 148 nM (active); in test [8], 935 nM (active).
On to `N[C@@]1(C(=O)O)CS(=O)(=O)[C@H]2[C@H](C(=O)O)[C@H]21`, for which the Potency result in test [1], in test [2], in [3], in test [6], in [7] and in test [8] was “inactive” in each case. The Potency in test [9] was 18700 nM (active).
With `C[C@]12CC[C@@H]3c4ccc(O)cc4CC[C@H]3[C@H]1C[C@@H](O)[C@H]2O`, the Potency result in test [1], in [2], in test [3], in test [5], in test [7] and in test [8] was “inactive” in each case.
On to `O=c1cc(-c2ccccc2)oc2cc(O)c(O)c(O)c12`, for which the Potency result in test [1], in [2], in test [3], in [4], in [9] and in test [6] was “inactive” in each case. Moreover, the Potency in [8] is 18700 nM (active).
Consider `Cc1c[nH]c(C=C2C(=O)Nc3ccccc32)c1CCC(=O)O`, for which the Potency result in test [1], in test [2], in test [9], in test [5] and in test [7] was “inactive” throughout. The Potency in [3] was 18700 nM (active).
Take `COc1cc2nc(-c3ccc(N4CCN(C)CC4)cc3)nc(NCCN3CCOCC3)c2cc1OC`: the Potency was 523 nM (active) in test [1]; 74.3 nM (active) in [2]; 148 nM (active) in test [3]; 37.2 nM (active) in [9]; 3060 nM (active) in test [5]; 1480 nM (active) in test [6]. The Potency in test [7] is 935 nM (active); in test [8] it was 296 nM (active).
As to `O=C(N[C@@H](c1ccccc1)[C@@H]1CCCCN1)c1cccc(C(F)(F)F)c1Cl`, the Potency result in [1], in test [2], in test [3], in [7] and in test [8] was “inactive” throughout. For the same compound, the Potency is 20900 nM (active) in [9], 19300 nM (active) in test [5] and 7430 nM (active) in test [6].
Regarding `CON=C(C(=O)N[C@@H]1C(=O)N2C(C(=O)OCOC(=O)C(C)(C)C)=C(C=Cc3scnc3C)CS[C@H]12)c1csc(N)n1`, the Potency result in [1], in test [2], in test [3], in test [5], in [6] and in [7] was “inactive” each time. Besides, the Potency entry in test [8] is “inactive”. The Potency in test [9] is 18700 nM (active).
In the case of `N[C@H](CSC(c1ccccc1)(c1ccccc1)c1ccccc1)C(=O)O`, the Potency result in test [1] and in [7] was “inactive” each time. Also, the Potency in test [2] is 18700 nM (active); in test [3], 5260 nM (active); in test [4], 9350 nM (active); in test [9], 14800 nM (active); in test [6], 11800 nM (active); in test [8] it was 9350 nM (active).
Turning to `COc1cc2c(cc1OC)CN(CCc1ccc(NC(=O)c3cc(OC)c(OC)cc3NC(=O)c3cnc4ccccc4c3)cc1)CC2`, the Potency entry in test [1], in test [2], in [3], in [6] and in test [7] was “inactive” in each case. Further, in [9], the Potency is 10500 nM (active).
For the compound `CCCCCCCCCCCC1=C(O)C(=O)C=C(O)C1=O`, the Potency entry in test [1] and in test [7] was “inactive” each time. The Potency in [2] was 935 nM (active); in [3], 33.2 nM (active); in test [9] it was 93.5 nM (active); in test [5], 24.3 nM (active); in [6] it was 469 nM (active); in test [8], 37.2 nM (active).
On to `CC(=O)Nc1ccc([C@H](C)C(=O)Nc2ncc(C(C)C)s2)cc1`, for which the Potency in [1] is 16500 nM (active); in test [2] it was 1480 nM (active); in test [3] it was 743 nM (active); in test [9], 332 nM (active); in test [5] it was 4320 nM (active); in [6], 2350 nM (active). Further, the Potency in test [8] was 4180 nM (active).
Take `N#C[C@H]1C[C@H]2C[C@@H]2N1C(=O)[C@@H](N)C12CC3CC(CC(O)(C3)C1)C2`: the Potency entry in test [1], in test [2], in [3], in test [4], in test [5] and in [6] was “inactive” each time. Besides, the Potency entry in [7] is “inactive”.
For the compound `CC[C@H]1OC(=O)[C@H](C)C(=O)[C@H](C)[C@@H](O[C@H]2O[C@H](C)C[C@H](N(C)C)[C@@H]2O)[C@](C)(OC)C[C@@H](C)C(=O)[C@H](C)[C@H]2N(CCCCn3cnc(-c4cccnc4)c3)C(=O)O[C@]12C`, the Potency result in test [1], in test [2], in test [3], in test [6], in test [7] and in [8] was “inactive” in each case.
On to `CC(=O)Oc1cc2c(s1)CCN(C(C(=O)C1CC1)c1ccccc1F)C2` (stereo unspecified), for which the Potency entry in test [1] is “inactive”. For the same compound, the Potency in test [2] is 1480 nM (active); in test [4], 1480 nM (active); in [9] it was 1320 nM (active); in test [5], 1090 nM (active); in [6], 3720 nM (active).
On to `O=C(Nc1c(Cl)cncc1Cl)c1ccc(OC(F)F)c(OCC2CC2)c1`, for which the Potency result in test [1], in test [2], in test [3], in test [4], in [5] and in [6] was “inactive” throughout. For the same compound, the Potency result in test [7] is “inactive”.
